Assay results reported in PubChem BioAssay (NCATS).
Inconclusive results are not listed. Entries that show only a call come without a potency. Active and inactive are the calls of the source. The call rests on the fitted dose curve; in most records, active means well fitted curve in the direction sought with a large enough effect; inconclusive means small, poorly fitted or top-dose-only effect, or another doubt; inactive means no such curve, though single readings can be large; an effect the other way counts as inactive or inconclusive.

Columns and labels:
[1] = molecular target: Rap guanine nucleotide exchange factor 3 (Homo sapiens) (UniProt O95398); experiment: Confirmatory qHTS for agonist of cAMP-regulated guanine nucleotide exchange factor 3 (EPAC1) (AID 1645881); conditions: EPAC1 Rap1B BODIPY-GDP exchange fluorescence; series mostly up to 154 µM;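 further: EPAC1 catalysed release of BODIPY-GDP from Rap1B seen as fluorescence loss; nearly all actives have a fitted effect of over 75% in size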
Sequence of Rap guanine nucleotide exchange factor 3 (Homo sapiens) (O95398 whole entry, looked up): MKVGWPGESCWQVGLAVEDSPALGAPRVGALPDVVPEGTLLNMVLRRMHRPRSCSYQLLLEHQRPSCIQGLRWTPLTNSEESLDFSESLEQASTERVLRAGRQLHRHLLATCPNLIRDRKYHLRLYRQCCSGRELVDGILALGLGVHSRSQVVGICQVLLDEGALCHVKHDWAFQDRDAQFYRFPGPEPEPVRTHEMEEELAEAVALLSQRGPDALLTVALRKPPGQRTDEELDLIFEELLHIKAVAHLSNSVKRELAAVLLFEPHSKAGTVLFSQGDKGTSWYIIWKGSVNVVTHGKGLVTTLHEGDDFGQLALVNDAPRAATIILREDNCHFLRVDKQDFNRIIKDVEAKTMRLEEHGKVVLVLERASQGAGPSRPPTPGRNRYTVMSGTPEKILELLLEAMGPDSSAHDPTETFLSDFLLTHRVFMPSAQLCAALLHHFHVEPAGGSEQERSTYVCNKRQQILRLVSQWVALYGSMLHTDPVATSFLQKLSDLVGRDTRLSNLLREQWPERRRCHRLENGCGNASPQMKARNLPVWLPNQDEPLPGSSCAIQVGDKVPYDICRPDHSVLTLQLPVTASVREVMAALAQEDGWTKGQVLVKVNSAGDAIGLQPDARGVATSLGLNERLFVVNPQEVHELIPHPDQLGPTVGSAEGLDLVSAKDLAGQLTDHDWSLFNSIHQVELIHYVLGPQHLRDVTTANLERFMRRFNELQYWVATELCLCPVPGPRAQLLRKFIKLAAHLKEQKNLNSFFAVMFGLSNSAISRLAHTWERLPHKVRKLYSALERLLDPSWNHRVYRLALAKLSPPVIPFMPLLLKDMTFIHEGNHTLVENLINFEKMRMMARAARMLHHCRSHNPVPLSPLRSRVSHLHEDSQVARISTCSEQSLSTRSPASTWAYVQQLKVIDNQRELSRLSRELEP

[2] = molecular target: Rap guanine nucleotide exchange factor 4 (Homo sapiens) (UniProt Q8WZA2); experiment: Confirmatory qHTS for agonist of cAMP-regulated guanine nucleotide exchange factor 4 (EPAC2) (AID 1645884); conditions: EPAC2 GEF activity, Rap1B-BODIPY-GDP fluorescence; series mostly up to 154 µM;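 further: nucleotide exchange releases bodipy-GDP from Rap1 and this lowers its fluorescence; nearly all actives have a fitted effect of over 65% in size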
Sequence of Rap guanine nucleotide exchange factor 4 (Homo sapiens) (Q8WZA2 whole entry, looked up): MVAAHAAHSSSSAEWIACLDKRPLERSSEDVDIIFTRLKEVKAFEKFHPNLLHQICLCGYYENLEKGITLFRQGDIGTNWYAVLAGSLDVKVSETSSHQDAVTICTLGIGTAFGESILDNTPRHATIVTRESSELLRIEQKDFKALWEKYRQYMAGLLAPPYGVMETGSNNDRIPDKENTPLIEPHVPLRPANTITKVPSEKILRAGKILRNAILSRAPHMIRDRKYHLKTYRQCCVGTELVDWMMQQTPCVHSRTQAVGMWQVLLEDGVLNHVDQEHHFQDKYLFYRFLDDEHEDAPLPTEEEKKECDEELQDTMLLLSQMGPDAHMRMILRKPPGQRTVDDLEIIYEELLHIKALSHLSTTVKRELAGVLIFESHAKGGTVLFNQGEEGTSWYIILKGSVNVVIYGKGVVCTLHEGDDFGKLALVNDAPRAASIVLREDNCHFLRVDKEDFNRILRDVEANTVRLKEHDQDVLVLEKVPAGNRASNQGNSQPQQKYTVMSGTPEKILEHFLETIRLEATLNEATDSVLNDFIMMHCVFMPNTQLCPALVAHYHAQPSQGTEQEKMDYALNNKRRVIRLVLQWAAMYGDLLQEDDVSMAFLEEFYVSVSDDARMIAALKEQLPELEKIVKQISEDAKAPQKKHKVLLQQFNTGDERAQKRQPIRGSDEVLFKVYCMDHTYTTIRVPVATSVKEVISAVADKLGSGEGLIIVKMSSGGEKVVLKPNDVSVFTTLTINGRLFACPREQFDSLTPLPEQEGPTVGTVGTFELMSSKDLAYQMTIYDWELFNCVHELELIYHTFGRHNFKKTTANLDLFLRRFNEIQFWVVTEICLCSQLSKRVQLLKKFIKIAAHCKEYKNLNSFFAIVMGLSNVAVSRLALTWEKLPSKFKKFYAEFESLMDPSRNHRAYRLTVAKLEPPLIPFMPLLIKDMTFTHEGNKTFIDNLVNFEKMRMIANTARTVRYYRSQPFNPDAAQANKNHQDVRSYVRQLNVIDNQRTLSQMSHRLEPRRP

[3] = molecular target: Rap guanine nucleotide exchange factor 3 (Homo sapiens) (UniProt O95398); experiment: Counterscreen qHTS for agonist of cAMP-regulated guanine nucleotide exchange factor 3 (EPAC1) (AID 1645889); conditions: EPAC1 Rap1B-BODIPY-GDP exchange, fluorescence; series mostly up to 154 µM; further: nearly all actives have a fitted effect of over 40% in size
Outline: (§1)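 Rap1B–BODIPY-GDP (250 nM) with 50 uM GDP; compounds pin-transferred to 9.74 nM–152 uM final (activator) or from 7.32 nM upwards (inhibitor). Fluorescence Ex/Em 480/540 nm read at 5 and 30 min, then after adding cAMP or buffer, at room temperature.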

[4] = molecular target: Rap guanine nucleotide exchange factor 4 (Homo sapiens) (UniProt Q8WZA2); experiment: Confirmatory qHTS for antagonist of cAMP-regulated guanine nucleotide exchange factor 4 (EPAC2) (AID 1645885); conditions: EPAC2 Rap1B-BODIPY-GDP exchange fluorescence, biochemical; series mostly up to 12.7 µM; further: nearly all actives have a fitted effect of over 25% in size; further: potency means the concentration at half of the fitted maximal effect
[5] = molecular target: Rap guanine nucleotide exchange factor 3 (Homo sapiens) (UniProt O95398); experiment: Counterscreen qHTS for antagonist of cAMP-regulated guanine nucleotide exchange factor 3 (EPAC1) (AID 1645888); conditions: Rap1B-BODIPY-GDP nucleotide exchange, fluorescence; series mostly up to 154 µM;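 further: fluorescence loss as bound BODIPY-GDP is released from Rap1B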
Outline: as §1

**Q.** With `COc1ccc(-c2nc(CCNS(=O)(=O)c3ccc4c(c3)OCCO4)cs2)cc1` as the compound, how does the Potency [1] read?
**A.** inactive

**Q.** And the Potency [2]?
**A.** inactive

**Q.** What about the Potency [3] of the same compound?
**A.** inactive

**Q.** Which Potency [1] does the source give for `Cc1cc(C)c2nc(C(F)(F)F)nc(N3CC(C)OC(C)C3)c2c1` (stereo not given) here?
**A.** inactive

**Q.** What about the Potency [2] of the same compound?
**A.** inactive

**Q.** And the Potency [3]?
**A.** inactive

**Q.** How did the Potency [1] turn out when `O=C(c1ccco1)N1N=C2CCCCCC2C1(O)C(F)(F)F` (stereo not given) was run?
**A.** inactive

**Q.** What about the Potency [2] of the same compound?
**A.** inactive

**Q.** And the Potency [3]?
**A.** inactive

**Q.** Which results are given for `C=CCN(C(=O)Cn1ncc2c1-c1cc(C)ccc1OC2)c1ccccc1`?
**A.** Potency [1]: inactive; Potency [2]: inactive; Potency [3]: inactive

**Q.** With `C#Cc1ccc([C@H]2C=C(C(=O)NCc3ccccc3)O[C@@H](OCC)[C@@H]2CCCO)cc1` as the compound, how does the Potency [1] read?
**A.** inactive

**Q.** What about the Potency [4] of the same compound?
**A.** 37.9 µM (active)

**Q.** And the Potency [5]?
**A.** inactive

**Q.** With `COc1ccc(-c2ccc(C(=O)NC(C)C)c3occc23)c(C)c1` as the compound, how does the Potency [1] read?
**A.** inactive

**Q.** What about the Potency [4] of the same compound?
**A.** inactive

**Q.** What about the Potency [5] of the same compound?
**A.** inactive

**Q.** Which results are given for `Clc1ccc(OCCn2c(-c3ccco3)nc3ccccc32)cc1`?
**A.** Potency [1]: inactive; Potency [4]: inactive; Potency [5]: inactive

**Q.** How did the Potency [1] turn out when `N/C(CSc1nc(-c2ccccc2)c(-c2ccccc2)o1)=N\O` was run?
**A.** inactive

**Q.** What about the Potency [4] of the same compound?
**A.** 16.9 µM (active)

**Q.** And the Potency [5]?
**A.** inactive

**Q.** Which results are given for `O=[N+]([O-])c1cccc(S(=O)(=O)Nc2cccc(-c3ccc(N4CCCC4)nn3)c2)c1`?
**A.** Potency [1]: inactive; outcome [4]: inactive [at 12.7 µM]; Potency [5]: inactive

**Q.** Which Potency [1] does the source give for `CC1=CC(C)(C)N2C(=O)C(=Nc3ccc(O)cc3)c3cccc1c32` here?
**A.** inactive

**Q.** What about the Potency [4] of the same compound?
**A.** inactive

**Q.** What about the Potency [5] of the same compound?
**A.** inactive
